Screening results as filed in PubChem BioAssay.
HPGD inh – blocks human HPGD enzyme activity. P15428. purified HPGD, NADH fluorescence kinetic, PGE2 substrate. Potency, µM, actives largely listed as inhibitors. 150,000 tested, 4.3% active
Target sequence (P15428 whole entry, looked up): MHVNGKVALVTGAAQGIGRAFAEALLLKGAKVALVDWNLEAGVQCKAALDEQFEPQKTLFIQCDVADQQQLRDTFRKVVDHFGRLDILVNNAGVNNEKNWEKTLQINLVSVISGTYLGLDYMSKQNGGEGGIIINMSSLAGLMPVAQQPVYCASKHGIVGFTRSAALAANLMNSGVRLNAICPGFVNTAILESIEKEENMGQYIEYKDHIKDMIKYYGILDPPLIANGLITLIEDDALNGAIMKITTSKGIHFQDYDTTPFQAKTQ
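20 nM HPGD preincubated 15 min at room temperature with compound in 50 mM Tris-HCl pH 8, 0.01% Tween 20. Started with 1 mM NAD+ and 30 uM prostaglandin E2; NADH fluorescence (360/450 nm) read 5 times over 30-s intervals, last minus first.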
LMNA splice mod – modulators of lamin A splicing; HeLa LMNA splicing GFP/RFP minigene ratio, 48 h; Potency, µM (titrated, usually from 46.1 µM), hits mostly inhibitors; 200,000 tested, 0.01% active; AID 1487; active means well fitted inhibition curve with a large enough effect in the signal ratio, with a control signal flat, not every such curve was filed as active; inconclusive means small, poorly fitted or top-dose-only effect, or effect the other way, or a change in a side signal; the % refers to the signal ratio
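S3 HeLa stable clones carrying a lamin A-EGFP splicing minigene plus DsRed2 were seeded at 600 cells/well in Opti-MEM with 2% FBS, pin-dosed and incubated 48 h at 37°C. Acumen cytometry (488 nm) gave the GFP/RFP total-intensity ratio.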
PNC inhibitor – inhibitors of perinucleolar compartment assembly | PC3M PTB-GFP, PNC prevalence imaging, 16 h; active compounds read low | activity change (PNC), negative = inhibition, % at 10 µM | 140,000 tested, 3.1% active | AID 2417;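 active means readout at or below -70, meaning at least 70% loss of cells showing the perinucleolar compartment, a nuclear body marking cancer cells; inconclusive means readout between -30 and a set limit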
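Compounds are pinned in duplicate onto adhered PC3M cells stably expressing GFP-tagged PTB and incubated 16 h at 37 C. Cells are then fixed, nuclei stained with Hoechst, and PNC-positive cells counted.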
Luc counter – Kinase-Glo luciferase inhibition (counter-screen); 200,000 tested, 0.28% active; Q27757; Kinase-Glo luciferase, ATP luminescence, 8 min; Potency, µM (titrated, usually from 38.3 µM), most hits filed as inhibitors; active means well fitted inhibition curve with a large enough effect; inconclusive means small, poorly fitted or top-dose-only effect; further: nearly all actives have a fitted effect of over 60% in size
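Luminescence was the read-out, taken after 8-minute incubation at ambient temperature. Luciferase turned over luciferin with 10 uM ATP in imidazole pH 7.2 buffer containing KCl, MgCl2, Tween 20 and BSA.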
IMPase inh – IMPase inhibition in cells. P97697. CHO-M1 cells, IP1 accumulation, HTRF TR-FRET ratio. inhibition (IP1 accumulation), % at 46.1 µM. 120,000 tested, under 10 active. AID 901; active means well fitted curve in the direction sought with a large enough effect in the signal ratio, not every such curve was filed as active; inconclusive means small, poorly fitted or top-dose-only effect, or a change in a side signal; inactive means no such curve, though single readings can be large or run the other way; the % refers to the signal ratio;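 further: cells stimulated with carbachol in lithium chloride buffer; higher means more IMPase inhibition seen as more IP1 and lower FRET ratio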
Target sequence (P97697 whole entry, looked up): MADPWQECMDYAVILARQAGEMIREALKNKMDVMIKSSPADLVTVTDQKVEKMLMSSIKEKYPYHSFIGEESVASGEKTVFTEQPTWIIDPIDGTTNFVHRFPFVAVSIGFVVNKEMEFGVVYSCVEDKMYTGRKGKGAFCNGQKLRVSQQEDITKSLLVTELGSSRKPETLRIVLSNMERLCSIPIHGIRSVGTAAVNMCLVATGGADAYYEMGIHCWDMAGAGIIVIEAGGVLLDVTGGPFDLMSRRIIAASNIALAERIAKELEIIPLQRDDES
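CHO-M1 cells (CHO stably expressing M1 receptor), compound up to 46 uM final, stimulated with carbachol (50 uM as added) in buffer with 50mM LiCl, pH 7.4, 30 min at 37C. Cytosolic IP1 read by TR-FRET; AC50 from Hill fits.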
ALDH1A1 block – inhibitors of human aldehyde dehydrogenase 1A1; P00352; Purified ALDH1A1, NADH fluorescence, propionaldehyde substrate; Potency, µM (highest dose often 75.3 µM), most hits filed as inhibitors; 220,000 tested, 7.3% active
Hits are given with their value; i = inactive; ? = inconclusive; nt = no result shown; ! = not active in a repeat; [ ] = remark or other dose. Sampled rows, rich in hits. Any-hit rate of the full collection: about 10%. Unless noted, the call rests on the fitted dose curve; in most records, active means well fitted inhibition curve with a large enough effect (not every such curve was filed as active); inconclusive means small, poorly fitted or top-dose-only effect, or another doubt; inactive means no such curve, though single readings can be large or run the other way.

SMILES | HPGD inh | LMNA splice mod | PNC inhibitor | Luc counter | IMPase inh | ALDH1A1 block
CC(C)(C)c1cc(O)ccc1O | i | ? | nt | i[7.66 µM] | nt | 3.55µM
O=C(O)CS(=O)(=O)C(c1ccccc1)c1ccccc1 | i | nt | nt | i[7.66 µM] | nt | i[13.5 µM]
Cc1c(N=Cc2c(O)n(Cc3ccco3)c(=O)[nH]c2=O)c(=O)n(-c2ccccc2)n1C | i | ? | -82 | i | i | ?
COc1ccccc1N1CCN(C2CCN(C(=O)c3cc(OC)c(OC)c(OC)c3)CC2)CC1 | i | i | i | i | i | ?
COc1ccc(-n2c(C)nc3cc(C(=O)N4CCC5(CC4)OCCO5)ccc32)cc1 | 12.6µM | i | i | i | i | ?
COc1ccc(C2=NCC(=O)N(CC(=O)NCc3ccco3)c3sc4c(c32)CCCC4)cc1 | i | ? | i | i | i | 15.8µM
CC(=O)c1ccc(-c2ccccc2)cc1 | i | i | -88 | i | nt | i
CCCCN(Cc1ccccc1)C1CCN(CCc2ccccc2)CC1 | i | i | i | i | nt | i
COc1ccc(CCNCc2ccccc2F)cc1OC | i | i | ? | i | i | i
Clc1cccc(C(Cl)(Cl)Cl)n1 | i | nt | nt | nt | nt | i
N[C@H](Cc1ccccc1)c1nn[nH]n1 | i | nt | nt | i[7.66 µM] | nt | i[13.5 µM]
C[C@H]1CN(C2CCC(C#N)(c3ccc(F)cc3)CC2)CC[C@@]1(C(=O)O)c1ccccc1 (stereo partly drawn) | i | ? | nt | i | i | i
CC(=O)Nc1ccc(C2CN(C)CC2C(=O)c2ccc(Cl)cc2)cc1 (stereo not drawn) | nt | i | nt | i | nt | ?
O=[N+]([O-])c1ccc2nc(CCCc3nc4ccc([N+](=O)[O-])cc4[nH]3)[nH]c2c1 | nt | ? | nt | i | nt | 14.1µM
ClC1=C(Cl)C2(Cl)C3C(Cl)C(Cl)CC3C1(Cl)C2(Cl)Cl (stereo not drawn) | i | nt | nt | nt | nt | i
N[C@H](CCl)C(=O)O | nt | nt | nt | nt | i | nt
NC(CCl)=N[C@H]1CN2CCC1CC2 | i | nt | nt | i[7.66 µM] | nt | ?
COC(=O)c1ccc(N2C(=O)CC(N3CCC(O)(c4ccc(Br)cc4)CC3)C2=O)cc1 (stereo not drawn) | i | i | i | i | i | 3.2µM
O=C1NC(c2cccnc2)Nc2sc3c(c21)CCCC3 (stereo not drawn) | i | i | -100.0 | i | i | ?
Cc1noc(C(=O)Nc2sc3c(c2C#N)CCC3)c1Cl | 25.1µM | ? | i | i | i | 12.6µM
CC1(C)CN=C(Nc2ccc(F)c(F)c2)S1 | 25µM | i | i | i | i | i
N[C@@H](Cc1ccccc1)P(=O)(O)O | i | nt | nt | i[7.66 µM] | nt | i[13.5 µM]
O=C1NC(=O)C(=Cc2coc3ccccc3c2=O)C(=O)N1 | nt | nt | nt | i | nt | 3.5µM
O=[N+]([O-])c1cc(Cl)c(Cl)c(Cl)c1 | i | nt | nt | nt | nt | ?
CCOC(=O)c1c(/N=C/C2C(=O)NC(=S)NC2=O)sc(C)c1C | nt | nt | nt | i | nt | 20µM
SMILES | HPGD inh | LMNA splice mod | PNC inhibitor | Luc counter | IMPase inh | ALDH1A1 block
Cc1cccn2c(NCC3CCCO3)c(C(C)C)nc12 (stereo not drawn) | ? | i | -127 | i | i | ?
Cc1cccc(C2=NCC(=O)N(CC(=O)NCc3ccco3)c3sc4c(c32)CCCC4)c1 | 28.2µM | i | ? | i | i | 20µM
Cc1cccc(N=Cc2c(O)n(-c3ccccc3C)c(=O)[nH]c2=O)c1 | ? | i | i | i | i | 25µM
COc1cccc2c1C13CC[N+]4(CC5CC5)CO[C@]1(CCC(=O)C3)C4C2 | nt | nt | nt | nt | nt | i
COc1ccc(CCN(C)Cc2ccncc2)cc1OC | i | i | -91 | i | i | i
Cc1cc2c(C(C)C)c(O)c(O)c(C=O)c2c(O)c1-c1c(C)cc2c(C(C)C)c(O)c(O)c(C=O)c2c1O | 8.91µM! | ? | ? | i | i | i
CCc1ccc(CCN2CCCCC2)nc1 | i | nt | nt | i[7.66 µM] | nt | i[13.5 µM]
